# Data as given in PubChem BioAssay AID463173 (ICCB-Longwood Screening Facility, Harvard Medical School, 2010).
# In all, about 52,000 compounds went through this assay and about 1,700 (3.3%) were called active. The sample holds actives, similar compounds and a random draw of the others, so the mix is not that of the screen. A number with no mark means an inactive call. Rule as the data show it: active = survival mostly below about 52% (no sharp cut-off); inactive = mostly above about 56%.
# Test system: Wild type
# Assay: growth inhibition of S. aureus wild type versus tarO mutant, primary screen, teichoic acid synthesis inhibitors, RN4220, OD600 (AID 463173)
# Conditions: S. aureus RN4220 wild type/DeltatarO growth, OD600, 18 h, active compounds read low, screened at 18.75 µg/mL (by protocol)
row,Compound,survival
1,Cc1cc(C)c(NC(=O)Cn2c(=O)n(Cc3ccc(C(=O)NCc4ccc5c(c4)OCO5)cc3)c(=O)c3ccccc32)c(C)c1,83%
2,Cc1ccc(C)c(S(=O)(=O)NCC(c2ccc(N(C)C)cc2)N2CCOCC2)c1 (configuration not stated),73%
3,CCc1ccc(C(=O)c2cn(CC(=O)Nc3ccc4c(c3)OCO4)c3cc(OC)c(OC)cc3c2=O)cc1,107%
4,COc1ccccc1-c1cc(C(=O)Nc2sc3c(c2C#N)CCCC3)no1,140%
5,COc1cccc(-n2c(=O)c3c(C)c(C(=O)N(C)C)sc3n(Cc3ccc(F)cc3Cl)c2=O)c1,83%
6,Cc1cccc(N2CCN(c3c4c(nc5nncn35)CCC4)CC2)c1C,84%
7,COc1ccc(C(Nc2ccccn2)c2ccc3ccc(C)nc3c2O)cc1C (configuration not stated),62%
8,CN(C(=O)c1ccc2c(c1)N(Cc1cccc(Cl)c1)C(=O)c1ccccc1S2=O)C1CCCCC1 (configuration not stated),95%
9,Cc1ccc(OC(=O)CSc2nnc(CNC(=O)c3ccccc3)o2)cc1,87%
10,CC(=O)c1ccc(N2CCN(C(=O)CCn3cnc4onc(-c5ccc(F)cc5)c4c3=O)CC2)cc1,-6% (active)
11,CN(C(=O)CSc1nc2ccc(NC(=O)c3ccccc3)cc2s1)c1ccccc1,77%
12,CC(C)CNc1nc(NC(C)(C)C)nc(Oc2ccc(=O)n(-c3ccccc3)n2)n1,84%
13,CCOC(=O)c1cccc(Nc2ccc3cc(S(=O)(=O)N4CCCCC4)ccc3n2)c1,-3% (active)
14,O=C1NC(=Nc2ccccc2)S/C1=C\c1ccc(C(=O)O)cc1,113%
15,COc1ccc(-c2nc(CSCC(=O)N3CCN(c4ccc(OC)cc4)CC3)c(C)o2)cc1,81%
16,CCOc1cc(C(Nc2cc(C)ccn2)c2ccc3cccnc3c2O)ccc1OC (configuration not stated),145%
17,CCc1cc(=O)[nH]c(SCc2nc(-c3ccc(C(F)(F)F)cc3)no2)n1,0% (active)
18,Cc1onc(-c2c(Cl)cccc2Cl)c1C(=O)n1c(C)nc2ccccc21,105%
19,Cc1ccc2c(c1)-c1c(c(C(=O)NCCc3ccccc3)nn1C)CS2,10% (active)
20,N#CCOc1nc(OCC#N)nc(OCC#N)n1,-1% (active)
21,COc1cc(NC(=O)c2ccc(C)cc2)ccc1NC(=O)c1cc2ccccc2o1,75%
22,COc1ccc(OC)c(CNC(=O)c2ccc3c(c2)c(C)c(C)n3Cc2ccc(Cl)cc2)c1,82%
23,CC(=O)c1cccc(NC(=O)C2CCN(S(=O)(=O)c3ccc4[nH]c(=O)ccc4c3)CC2)c1,75%

row,Compound,survival
1,Cc1ccc2[nH]c(CSc3nnc(NC(=O)c4ccc(Cl)cc4)s3)cc(=O)c2c1,71%
2,Cc1c(C(=O)OCc2ccccc2)[nH]c2c1C(=O)CC(c1ccc(Cl)cc1)C2 (configuration not stated),99%
3,Oc1cccc(C(Nc2ccccn2)c2ccc3cccnc3c2O)c1Cl (configuration not stated),76%
4,Cc1cc(C)c(/C=C/c2onc(C)c2S(=O)(=O)N2CCC(C(=O)NCc3ccccc3Cl)CC2)c(C)c1,72%
5,O=C(CSc1ncc2c(n1)-c1cc(Cl)ccc1N(Cc1ccccc1)S2(=O)=O)NCCc1ccccc1,113%
6,CCN1CCN(C(c2ccc(F)cc2)c2sc3nc(-c4ccco4)nn3c2O)CC1 (configuration not stated),131%
7,COC(=O)c1cc2oc3ccccc3c2n1CC(=O)Nc1ccc(C)cc1C,86%
8,CCOC(=O)c1c(NC(=O)c2ccccc2C)sc2c1CCCC2,-8% (active)
9,CCCCn1cc(S(=O)(=O)c2ccc(Cl)cc2)c(=O)c2cc(F)c(N3CCCCC3)cc21,105%
10,COc1cccc(N2CCN(c3ncnc4c3nc3n4CCCCC3)CC2)c1,-3% (active)
11,COc1cccc(-c2ccc(-c3noc(-c4ccccc4Br)n3)c(OC)n2)c1,37%
12,COc1ccc(-c2n[nH]c3c2C(c2ccc(O)cc2)N(c2ccc(Br)cc2)C3=O)cc1 (configuration not stated),11% (active)
13,COc1cc(-c2nc(Cn3nnc(C(=O)Nc4cc(C)cc(C)c4)c3C)c(C)o2)cc(OC)c1OC,70%
14,O=C(NCc1cccc(Cl)c1)c1cc2ccc3cccnc3c2[nH]1,82%
15,Cc1ccc(Cl)cc1NC(=O)c1ccc(NC(=O)N2CCSc3ncccc32)cc1,71%
16,NC1=NC(c2cccc(Cl)c2)n2c(nc3ccccc32)N1 (configuration not stated),97%
17,COC(=O)c1cc2oc3ccccc3c2n1Cc1nc(-c2cccc(C)c2)oc1C,72%
18,COc1ccccc1C(=O)Nc1ccc(-c2nc3ccccc3s2)c(C)c1,82%
19,O=S(=O)(c1ccccc1)c1nc(-c2ccccc2Cl)oc1N1CCCCCC1,14% (active)
20,O=C(CCc1nnc2n(Cc3ccccc3Cl)c(=O)c3ccccc3n12)Nc1ccc(F)c(F)c1,89%
21,COc1cc(CN(C(=O)Nc2ccccc2)c2ccccn2)cc(OC)c1OC,86%
22,COc1ccc(-c2cn3c(n2)sc2cc(C(=O)Nc4cc(OC)cc(OC)c4)ccc23)cc1,98%
23,CCC(=O)N1CCc2cc(S(=O)(=O)CCC(=O)N3CCN(c4ccccc4Cl)CC3)ccc21,78%

row,Compound,survival
1,Cc1cc(C)cc(OCC(=O)Nc2nc(-c3ccc(F)cc3)ns2)c1,89%
2,Cc1ccc(NC(=O)Cn2c(=O)n(CCC(=O)N3CCc4ccccc4C3)c(=O)c3ccccc32)c(C)c1,79%
3,O=S1(=O)c2ccccc2N(Cc2cccc(Cl)c2)c2ccccc21,-2% (active)
4,Cc1cc(NC(=O)c2cccnc2)cc(-c2nc3cc(Cl)ccc3o2)c1O,157%
5,COc1cc2nc(NC(=O)c3ccc(S(=O)(=O)N4CCOCC4)cc3)sc2cc1OC,79%
6,CCOC(=O)CC(NC(=O)c1cc2c(=O)n3cccc(C)c3nc2s1)c1ccc(OCC(C)C)c(OC)c1 (configuration not stated),77%
7,CCCOC(=O)c1ccc(Cn2nnc3sc4c(c3c2=O)CCC(C)C4)cc1 (configuration not stated),77%
8,COc1ccc(NC(=O)N2CCN(S(=O)(=O)c3ccc4c(ccn4C)c3)CC2)c(OC)c1,87%
9,CC1CCN(S(=O)(=O)c2ccc3c(c2)c(=O)c(C(=O)N2CCN(c4cccc(Cl)c4)CC2)cn3C)CC1,94%
10,CCCCCc1ccc(-c2ccc(Br)cc2)nc1,-3% (active)
11,CC(C)(C)c1ccc(-c2noc(CCC(=O)Nc3cccc(Cl)c3)n2)cc1,87%
12,Cc1ccc(CNC(=O)c2ccc3c(O)c(S(=O)(=O)c4ccccc4)c(=O)[nH]c3c2)cc1,83%
13,COc1ccc(NC(=O)c2csc3c2CCCCC3)cc1,72%
14,Cc1cccc(NC(=O)CCn2cnnn2)c1C,71%
15,CCOc1ccc(-c2nc(SCC(=O)NC3CCCC3)c(-c3ccccc3)[nH]2)cc1OC,73%
16,CCCOc1ccc(C2C(=O)N(C3CCCCCC3)CC(=O)N2CCC)cc1OC (configuration not stated),-6% (active)
17,CCC(C)c1ccc(OCC(=O)Nc2cccc3ccc(C)nc23)cc1 (configuration not stated),-12% (active)
18,O=c1c(=O)n(-c2ccccc2)ccn1Cc1cccc(C(F)(F)F)c1,108%
19,COc1cccc(N2CCN(C(=O)c3c4c(nc5ccccc35)C(=O)N(C3CCCCC3)C4)CC2)c1,88%
20,Cc1cccc(-c2nc3c4ccccc4nc(NCCc4ccccc4)n3n2)c1,3% (active)
21,Cc1ccc(-c2nnc3ccccc3c2C(=O)Nc2cccc(C(F)(F)F)c2)cc1,120%
22,Cc1ccc(N2CCN(c3nc4ccc(C(=O)c5ccccc5)cc4n4cnnc34)CC2)c(C)c1,72%
23,COc1cccc2sc(N(Cc3cccnc3)C(=O)Cc3ccccc3)nc12,89%

row,Compound,survival
1,O=C(NCCc1ccccc1)c1ccc2c(c1)CCN2S(=O)(=O)c1ccc(Cl)cc1,114%
2,CCOc1cc(CNc2ccc(O)cc2)cc(Cl)c1OCc1ccccc1,-5% (active)
3,CCCOc1cccc(C(=O)Nc2ccc(-c3nc4ccccc4s3)c(Cl)c2)c1,65%
4,O=C(Nc1ccc(F)cc1)Nc1csc2c1CCCC2,12%
5,COCCn1c(C)nnc1SCC1CCCO1 (configuration not stated),127%
6,CCCN(CCC)C(=O)CSc1nnc2cc(C)c3ccccc3n12,84%
7,CCOC(=O)c1c(C)n(-c2ccccc2)c2ccc(OC(=O)c3cccc(C)c3)cc12,50%
8,Cc1nc(SCC(=O)OC(C)(C)C)c2c3c(sc2n1)CCCC3,15% (active)
9,Cc1nc2c3ccccc3nc(NNC(=O)CCC(=O)N3CCN(c4ccccc4)CC3)n2n1,81%
10,COc1ccccc1C(=O)Nc1nnc(SCc2cc(=O)c3ccccc3[nH]2)s1,72%
11,COc1ccc2sc(N(Cc3cccnc3)C(=O)c3cccs3)nc2c1,64%
12,Cc1cccc(N2CCN(C(=O)Cc3c(C(=O)O)c(C)cn3C)CC2)c1C,70%
13,Cc1ccccc1Cn1c(=O)n(CCc2ccccc2)c(=O)c2ccccc21,4% (active)
14,Cc1ccc(N(C)S(=O)(=O)c2c(-c3ccccc3)csc2C(=O)O)cc1,61%
15,CC(C)(C)n1cnc2cc(NS(=O)(=O)c3ccccc3)ccc21,112%
16,Cc1ccc(-c2nc3cccc(C)n3c2Nc2ccc3c(c2)OCO3)o1,22%
17,Cc1ccc(-n2nc(C)c3c(C)cc(=O)n(CC(=O)NC(C)c4ccccc4)c32)cc1 (configuration not stated),143%
18,CCN(CC)CCCNC(=O)CCCn1ncn2c(cc3occc32)c1=O,85%
19,CCOc1ccccc1NC(=O)N(Cc1ccc(C)o1)C1CCN(C(C)=O)CC1,75%
20,CC(=O)Nc1nonc1-c1nnc(SCC(=O)Nc2ccccc2)n1-c1ccccc1,51%
21,Clc1ccc(C(c2ccccc2)c2c[nH]c3ccccc23)s1 (configuration not stated),4% (active)
22,CC1CCN(CC2CCN(C(=O)NCc3ccc(F)cc3)CC2)CC1,78%
23,CCCCSc1nnc2c(n1)OC(c1ccc(Br)s1)Nc1ccccc1-2 (configuration not stated),9% (active)
